Bioassay records (PubChem BioAssay)
Sampled rows, rich in hits. Any-hit rate of the full collection: about 6%.
D1 PAM: potentiators of human D1 dopamine receptor; P21728; HEK293 TREx D1 cells, calcium flux, dopamine EC20 potentiation; potentiation, % at 10 µM; 360,000 compounds, 0.036% hits; in the data active = potentiation above about 30%; also: 0% is about no effect
Target sequence (P21728 whole entry, looked up): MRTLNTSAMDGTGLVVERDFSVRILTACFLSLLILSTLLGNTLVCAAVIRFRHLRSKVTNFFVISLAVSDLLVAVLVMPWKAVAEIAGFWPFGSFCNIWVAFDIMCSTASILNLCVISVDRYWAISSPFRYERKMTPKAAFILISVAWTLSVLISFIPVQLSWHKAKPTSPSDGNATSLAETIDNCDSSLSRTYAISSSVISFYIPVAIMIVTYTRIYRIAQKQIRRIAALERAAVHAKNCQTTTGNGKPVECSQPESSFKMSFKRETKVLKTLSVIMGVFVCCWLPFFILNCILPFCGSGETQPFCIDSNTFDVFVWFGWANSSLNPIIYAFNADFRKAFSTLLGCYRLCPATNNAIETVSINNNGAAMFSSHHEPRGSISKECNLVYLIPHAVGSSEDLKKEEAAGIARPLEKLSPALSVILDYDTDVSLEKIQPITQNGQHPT
D3 antag: antagonists of human D3 dopamine receptor | P35462 | D3R cells, DiscoveRx beta-arrestin luminescence, antagonist mode; stronger effect = lower value | max response, negative = inhibition, % | 360,000 compounds, 2.5% hits; in the data active = max response below about -50%; inconclusive = no clear call, values can overlap the other calls; also: % is scaled to controls: 0 for no effect and ±100 for the full control effect
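Cells plated overnight at 1500 cells/well, then exposed to library compounds with dopamine controls for 90 minutes at 37 degrees C. DiscoveRx reagent added for 30–60 minutes at room temperature; luminescence read, quantitative HTS format.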
D3 ag: D3 dopamine receptor (human) agonism. P35462. D3R DiscoveRx beta-arrestin cells, luminescence, 90 min. max activation, %. 410,000 compounds, 0.58% hits; in the data active = max activation above about 30%; also: 0% is about no effect
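Cells at 1500/well, incubated overnight, then treated with pinned compounds (dopamine as control) for 90 min at 37 degrees C. DiscoveRx reagent added for 30 - 60 minutes at room temperature; luminescence read.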
D1 antag: antagonists of human D1 dopamine receptor | AID 504652 | 360,000 compounds, 3.2% hits | activity change, negative = inhibition, % at 10 µM | HEK293 TREx D1 cells, calcium flux, dopamine EC80; stronger effect = lower value; in the data active = activity change below about -30%; also: % is scaled to controls: 0 for no effect and ±100 for the full control effect
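Tetracycline-induced HEK293 Trex D1 cells, force-coupled to calcium, dye-loaded; compounds added and read 180 s, then EC80 dopamine added and calcium flux tracked kinetically another 180 s.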
D1 ag: human D1 receptor agonism; activation, % at 2 µM; AID 504660; 360,000 compounds, 1% hits; HEK293 T-REx D1 cells, calcium flux, agonist mode; P21728; in the data active = activation above about 30%; also: 0% is about no effect
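Agonism was scored from calcium flux recorded over 180 s (1 read/s) after pintool compound addition, following a 10-cycle baseline. Cells were inducible force-coupled HEK293 TREx D1, plated overnight at 30 C and loaded with no-wash calcium dye.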
* hit, by the source's call; ? = inconclusive; nt = no result given.

SMILES	D1 PAM	D3 antag	D3 ag	D1 antag	D1 ag
Cc1ccc(N(C)S(=O)(=O)c2cccc(C(=O)Nc3nc4ccccc4[nH]3)c2)cc1	-6.0	34.3	42.2*	11.1	5.3
CN1CCC(N(C)S(=O)(=O)c2ccc(NC(=O)COc3ccc(Br)cc3Cl)cc2)CC1	-15.7	-17.7	-17.4	-44.4*	30.6*
CCc1nc(SCC(=O)Nc2ccnc3ccccc23)n[nH]1	-2.9	4.9	3.9	-45.6*	12.4
CCc1nn2c(=O)cc(COC(=O)c3ccc(NC(=O)c4cccs4)cc3)nc2s1	-0.4	nt	1.1	-4.1	1.0
CCC1=Nc2cc(C(=O)NCc3ccc(C)cc3)ccc2Sc2ccc(C)cc21	-5.1	nt	-13.4	16.8	2.8
CCc1ccc(OCC(=O)Nc2ccc(S(=O)(=O)Nc3ccccn3)cc2)cc1	-5.5	4.1	-6.7	-17.0	41.6*
COC(=O)c1ccccc1NC(=O)Cn1cnc([N+](=O)[O-])c1	-1.2	10.0	-2.4	-89.4*	5.2
O=C(O)CCNc1ccc(NCCC(=O)O)c2c1C(=O)c1ccccc1C2=O	-6.0	-81.5*	-15.8	3.4	9.2
Nc1ccc(-c2c3ccc(=O)cc-3oc3cc(O)ccc23)cc1C(=O)O	1.1	-54.9*	-16.3	-1.1	245.4*
CCN(C(=O)Cn1nc(Cc2cccnc2)c2ccccc2c1=O)c1cc(C)ccc1C	1.8	nt	-18.4	-1.6	0.4
COc1ccccc1OCCNC(=O)c1cccc(S(=O)(=O)N2CCN(C)CC2)c1	5.0	-11.4	-11.9	6.0	1.3
COCCNC(=O)C(=O)Nc1ccc2nc3n(c(=O)c2c1)CCCCC3	-3.9	nt	1.7	-52.3*	0.0
COc1cc(NC(=O)c2cc([N+](=O)[O-])ccc2NC(=O)CNCc2ccccn2)cc(OC)c1	-4.0	19.1	33.6*	1.4	0.6
CCCCC1CCC(C(=O)N2CC(=O)Nc3ccc(Cl)cc3C2c2ccc(F)cc2)CC1 (centres undefined)	-0.9	nt	2.7	-9.4	0.0
CS(=O)(=O)N(CC(=O)NCCSCc1ccccc1)c1cc(C(F)(F)F)ccc1Cl	-2.8	nt	-10.4	2.1	9.1
Cc1ccc(C)c(OCC(O)CN2CCC(C)CC2)c1C (centres undefined)	-5.2	?	-13.9	-29.7	1.0
COc1ccc2c(CNC3CCCC3)c(C(=O)O)n(Cc3ccccc3C)c2c1	-0.1	nt	-7.5	5.1	0.0
Cc1cc(OCC(=O)Nc2ccc(S(=O)(=O)N3CCN(C)CC3)cc2)ccc1Cl	0.2	11.0	-4.1	33.9	0.9
COCCCNC(=O)c1ccc(Cn2c(=O)c3ccccc3n(CC(=O)Nc3c(C)cccc3C)c2=O)cc1	-0.6	nt	-10.2	-12.1	-0.5
CN(C)c1cccc(C(=O)Nc2ccc(S(=O)(=O)Nc3nccs3)cc2)c1	nt	?	22.4	nt	nt
COCCc1nn2c(=O)cc(COC(=O)C(c3ccccc3)c3ccccc3)nc2s1	-6.4	nt	3.2	4.3	9.5
CCOc1cc(C(=S)N2CCOCC2)ccc1OS(=O)(=O)c1ccc(NC(C)=O)cc1	-4.8	6.7	-2.4	-33.1*	6.7
Cc1ccc(-n2cnc3cc(C(=O)NCc4ccc(F)cc4)ccc32)c(C)c1	-0.8	nt	-12.3	-23.1	-0.1
Cc1ccc(Nc2c(-c3ccc(C)cc3)nc3c(C)cccn23)cc1	7.5	nt	3.4	11.7	3.3
CCOc1ccc2[nH]c(C)c(CN3CCN(CC)CC3)c(=O)c2c1	-4.0	29.7	-1.9	-9.7	3.0
SMILES	D1 PAM	D3 antag	D3 ag	D1 antag	D1 ag
O=C(CNCC1CCCO1)Nc1ccccc1N1CCCCCC1 (centres undefined)	-5.2	-62.2*	0.2	9.1	0.3
CCOC(=O)N[C@H](Cc1c[nH]c2ccccc12)C(=O)Nc1cccc(Cl)c1	-3.2	nt	-5.1	-40.7*	8.3
COC(=O)c1cc(Cl)c(NC(=O)c2cc(OC)c(OC)c(OC)c2)cc1OC	-8.1	33.0	41.1*	5.2	1.4
CN1CCN(C(=O)CNc2ccc(C(F)(F)F)cc2[N+](=O)[O-])CC1	-3.9	-28.4	-10.5	-5.6	1.6
Cc1cccc(-n2c(=O)c3c(c4cc(C)ccc4n3C)n(CC(=O)NCCC3=CCCCC3)c2=O)c1	-1.9	nt	5.7	2.4	1.1
CC1(Cc2ccccc2Cl)C(=O)Nc2c(Cl)cccc21 (centres undefined)	nt	0.0	-15.2	nt	nt
S=c1[nH]nc(COc2ccc3ccccc3c2)o1	1.1	-62.2*	-0.3	0.6	-0.3
Cc1c(C(=O)Nc2ccc(-c3nc4cc(Cl)ccc4o3)cc2)oc2ccccc12	0.9	nt	-3.1	-13.2	-0.4
COc1ccc(C(=O)c2oc3ccccc3c2NC(=O)c2cc(=O)c3ccc(C)cc3o2)cc1Cl	-0.1	nt	-1.0	6.6	2.6
